Sampled rows, rich in hits. Any-hit rate of the full collection: about 11%.
HTT cytoprotect: qHTS Multiplex Assay to Identify Dual Action Probes in a Cell Model of Huntington: Cytoprotection (ATP); PC12 HTT-Q103 induced, cytoprotection, ATP luminescence, 40 h; Potency, µM (titrated, usually from 56.4 µM), for inactives: cytoprotection (ATP increase), actives largely listed as activators; actives 0.14% (n = 230,000); note: potency is the fitted concentration of half-maximal effect; % of control where 0% means no effect; nearly all actives have a fitted effect of over 45% in size
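PC12 cells stably carrying ecdysone-inducible Htt exon 1 (Q103)–GFP were induced with 100 nM tebufenozide (final) alongside library compounds in a dose series. Cytoprotection was scored as retained ATP by ATPlite luminescence.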
RGS12 GoLoco inh: qHTS Assay for Inhibitors of RGS12 GoLoco Motif Activity (Red Fluorophore); Gai1:RGS12 GoLoco peptide FP, rhodamine, 10 min; Potency, µM (series often up to 61.6 µM), inactives show at the top dose activity, negative = inhibition, hits mostly inhibitors; actives 0.44% (n = 230,000); AID 880, 2007; active = well fitted inhibition curve with a large enough effect, not every such curve was filed as active; inactive = no such curve, though single readings can be large or run the other way; note: potency is the fitted concentration of half-maximal effect; % is set by controls: 0 for no effect and ±100 for the full control effect; nearly all actives have a fitted effect of over 30% in size
Target sequence (P63096 whole entry, looked up): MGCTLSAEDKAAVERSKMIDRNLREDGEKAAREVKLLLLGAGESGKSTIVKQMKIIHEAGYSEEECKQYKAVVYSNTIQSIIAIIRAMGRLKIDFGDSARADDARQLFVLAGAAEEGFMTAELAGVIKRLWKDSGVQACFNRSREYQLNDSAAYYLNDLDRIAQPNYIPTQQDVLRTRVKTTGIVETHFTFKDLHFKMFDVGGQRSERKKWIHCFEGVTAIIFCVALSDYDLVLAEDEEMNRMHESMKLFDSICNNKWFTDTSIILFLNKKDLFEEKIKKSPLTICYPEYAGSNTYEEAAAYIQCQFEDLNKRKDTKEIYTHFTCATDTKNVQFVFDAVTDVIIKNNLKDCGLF
HttQ103 aggreg: qHTS Multiplex Assay to Identify Dual Action Probes in a Cell Model of Huntington: Aggregate Formation (GFP); actives 1.1% (n = 220,000); Potency, µM (series often up to 46.1 µM), inactives show top-dose activity change, negative = inhibition, actives largely listed as inhibitors; PC12 HttQ103-GFP aggregates, Acumen cytometry, 40 h; AID 1688, 2009; note: potency is the fitted concentration of half-maximal effect; % is set by controls: 0 for no effect and ±100 for the full control effect; nearly all actives have a fitted effect of over 60% in size
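Inducible Q103 Huntingtin exon 1–GFP PC12 line, 1500 cells/well in phenol red free DMEM with 5% equine and 5% calf serum. Tebufenozide 100 nM induced expression; compounds titrated; aggregates quantified by cytometry.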
PNC assembly inh: High Content Assay for Compounds that inhibit the Assembly of the Perinucleolar Compartment. PC3M PTB-GFP, PNC prevalence imaging, 16 h; stronger effect = lower value. AID 2417, 2010. activity change (PNC), negative = inhibition, % at 10 µM. actives 3.1% (n = 140,000);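 active = readout at or below -70, meaning at least 70% loss of cells showing the perinucleolar compartment, a nuclear body marking cancer cells; inconclusive = readout between -30 and a set limit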;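 note: plate controls were DMSO wells for no effect and camptothecin positive control wells for full effect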
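Read-out is percentage of cells bearing a perinucleolar compartment, from automated 20x imaging of fixed, Hoechst-stained PC3M PTB-GFP cells. Cells were seeded 4 h, then exposed 16 h to compound (23 nl of library stock) in duplicate plates.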
HPGD block: qHTS Assay for Inhibitors of HPGD (15-Hydroxyprostaglandin Dehydrogenase); purified HPGD, NADH fluorescence kinetic, PGE2 substrate; AID 894, 2007; Potency, µM, without a hit: top-dose activity change, negative = inhibition, actives largely listed as inhibitors; actives 4.3% (n = 150,000); 15-hydroxyprostaglandin dehydrogenase [NAD(+)] (Homo sapiens), P15428; active = well fitted inhibition curve with a large enough effect, not every such curve was filed as active; inconclusive = small, poorly fitted or top-dose-only effect, or another doubt; inactive = no such curve, though single readings can be large or run the other way; note: potency is the fitted concentration of half-maximal effect; % is set by controls: 0 for no effect and ±100 for the full control effect
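20 nM HPGD preincubated 15 min at room temperature with compound in 50 mM Tris-HCl pH 8, 0.01% Tween 20. Started with 1 mM NAD+ and 30 uM prostaglandin E2; NADH fluorescence (360/450 nm) read 5 times over 30-s intervals, last minus first.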
ALDH1A1 block: qHTS Assay for Inhibitors of Aldehyde Dehydrogenase 1 (ALDH1A1); Aldehyde dehydrogenase 1A1 (Homo sapiens), P00352; Purified ALDH1A1, NADH fluorescence, propionaldehyde substrate; Potency, µM (doses to about 75.3 µM), without a hit: at the top dose activity, negative = inhibition, actives largely listed as inhibitors; actives 7.3% (n = 220,000); active = well fitted inhibition curve with a large enough effect, not every such curve was filed as active; inconclusive = small, poorly fitted or top-dose-only effect, or another doubt; inactive = no such curve, though single readings can be large or run the other way;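 note: potency is the fitted concentration of half-maximal effect; plate controls were no enzyme wells and a reference inhibitor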
Target sequence (P00352 whole entry, looked up): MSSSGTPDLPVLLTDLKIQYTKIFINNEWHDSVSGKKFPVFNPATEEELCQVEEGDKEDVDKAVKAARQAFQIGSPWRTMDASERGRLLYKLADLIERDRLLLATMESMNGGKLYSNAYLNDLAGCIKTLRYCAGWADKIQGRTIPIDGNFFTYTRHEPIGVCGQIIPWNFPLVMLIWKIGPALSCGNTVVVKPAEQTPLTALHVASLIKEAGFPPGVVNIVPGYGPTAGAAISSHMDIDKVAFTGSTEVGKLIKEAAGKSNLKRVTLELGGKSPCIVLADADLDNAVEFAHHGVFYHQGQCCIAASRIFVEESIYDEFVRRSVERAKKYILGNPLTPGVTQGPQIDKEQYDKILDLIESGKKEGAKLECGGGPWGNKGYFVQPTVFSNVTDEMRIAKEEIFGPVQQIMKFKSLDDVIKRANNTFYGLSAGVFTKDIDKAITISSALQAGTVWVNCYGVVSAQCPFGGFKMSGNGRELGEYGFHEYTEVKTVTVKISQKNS
Numbers without * were called inactive; ! = not active in a repeat; [ ] = dose if it differs, or a comment. Unless noted, calls come from the whole dose curve; as a rule, active = well fitted curve in the direction sought with a large enough effect; inconclusive = small, poorly fitted or top-dose-only effect, or another doubt; inactive = no such curve, though single readings can be large; an effect the other way counts as inactive or inconclusive.

What do the screens show for `O=C(NC1CCS(=O)(=O)C1)c1sc2ccccc2c1Cl` (stereo not given)?
HTT cytoprotect: -60.3%; RGS12 GoLoco inh: 1.2%; HttQ103 aggreg: 0.8%; ALDH1A1 block: 2.9%

What do the screens show for `C(CCc1nnc2c(n1)CCCC2)Cc1nnc2c(n1)CCCC2`?
HTT cytoprotect: -2.9%[10 µM]; RGS12 GoLoco inh: 4.3%[14.2 µM]; HPGD block: -2.1%; ALDH1A1 block: 11.8%[13.5 µM]

How did Cc1nn(Cc2ccccc2Cl)c(C)c1NC(=O)CCCn1nc(C)c([N+](=O)[O-])c1C do in these assays?
HTT cytoprotect: 3.4%; RGS12 GoLoco inh: 16.8%; HttQ103 aggreg: -4.4%; PNC assembly inh: 67.3; HPGD block: -8.8%; ALDH1A1 block: 15.8µM*

How did CCOC(=O)C1=C(C)NC(=S)NC1c1ccc(-c2ccc(Cl)cc2)o1 (stereo not given) do in these assays?
HTT cytoprotect: 15.3%[10 µM]; RGS12 GoLoco inh: -0.1%; HttQ103 aggreg: inconclusive; PNC assembly inh: -29.5; HPGD block: -10.1%; ALDH1A1 block: 4.47µM*

How did CCOc1ccc(/C(C)=N/N2C(=O)C(CC(=O)Nc3ccc(OC)cc3[N+](=O)[O-])SC2=Nc2cccc(C)c2C)cc1 (stereo not given) do in these assays?
RGS12 GoLoco inh: -17.5%; HttQ103 aggreg: 10.0%; PNC assembly inh: 1.0; HPGD block: inconclusive; ALDH1A1 block: 14.1µM*

Results for Cc1ccc(S(=O)(=O)/C(C#N)=C/c2c[nH]c3ccccc23)cc1 ?
HTT cytoprotect: -13.2%; RGS12 GoLoco inh: 16.3%; HttQ103 aggreg: -14.3%; PNC assembly inh: inconclusive; HPGD block: -7.0%; ALDH1A1 block: 8.2%

Results for CCN1CCC(=NNC(=O)c2ccco2)CC1 ?
HTT cytoprotect: -30.9%; RGS12 GoLoco inh: -11.6%; HttQ103 aggreg: 3.8%; PNC assembly inh: -24.7; HPGD block: -14.3%; ALDH1A1 block: inconclusive

How did CCN(CC)S(=O)(=O)c1ccc(F)c(C(=O)NCCC(C)C)c1 do in these assays?
RGS12 GoLoco inh: 1.1%; HttQ103 aggreg: inconclusive; PNC assembly inh: -100.0*; HPGD block: -10.7%; ALDH1A1 block: 0.9%

What do the screens show for `CC(C)N(C(=S)Nc1cccc(S(=O)(=O)N(C)C)c1)c1ccccc1`?
HTT cytoprotect: 1.2%[10 µM]; RGS12 GoLoco inh: 2.5%; HttQ103 aggreg: -10.4%[9.22 µM]

What do the screens show for `CC#CCN1c2ccccc2[C@]23C[C@@H](C(=O)OC)N(S(=O)(=O)c4ccc(C)cc4)C2=NC(C(=O)OC)=C(C(=O)OC)[C@H]13`?
HTT cytoprotect: -1.8%[10 µM]; RGS12 GoLoco inh: -8.7%[14.2 µM]; HPGD block: -5.6%; ALDH1A1 block: 3.8%[13.5 µM]

How did O=C(O)Cn1cc(C(=S)N2CCCCC2)c2ccccc21 do in these assays?
RGS12 GoLoco inh: -12.2%; HttQ103 aggreg: 6.8%; ALDH1A1 block: 10µM*

What do the screens show for `CC(C)c1ccc(/C=C2\CC/C(=C\C=N\N(C)C)C2=O)cc1`?
HTT cytoprotect: -26.4%; RGS12 GoLoco inh: 40.5%; HttQ103 aggreg: 5.9%[9.22 µM]; PNC assembly inh: 14.6; HPGD block: -23.4%; ALDH1A1 block: 0.398µM*

What do the screens show for `Cc1ccccc1-c1ccc2ncnc(N3CCNCC3)c2c1`?
HTT cytoprotect: 14.8%; RGS12 GoLoco inh: 7.3%; ALDH1A1 block: inconclusive

What do the screens show for `COc1ccc(Cc2nnc(N/N=C/c3ccc(O)cc3O)[nH]c2=O)cc1OC`?
HTT cytoprotect: 17.5%[10 µM]; RGS12 GoLoco inh: -8.1%; HttQ103 aggreg: 9.5%; PNC assembly inh: -25.0; HPGD block: 31.6µM*; ALDH1A1 block: -7.1%

Results for Cc1ccc(NC(=O)COC(=O)c2ccc([N+](=O)[O-])s2)c(C)c1 ?
HTT cytoprotect: 2.5%[10 µM]; RGS12 GoLoco inh: 9.9%; HttQ103 aggreg: -6.6%; PNC assembly inh: inconclusive; HPGD block: 0.4%; ALDH1A1 block: inconclusive

Results for Cc1ccc(S(=O)(=O)Cc2ccc(C(=O)N3CCN(c4cc(C)ccc4C)CC3)o2)cc1 ?
HTT cytoprotect: -20.2%; RGS12 GoLoco inh: 1.5%; HttQ103 aggreg: -3.5%; PNC assembly inh: inconclusive; HPGD block: -10.4%; ALDH1A1 block: -6.1%

Results for Clc1ccc(-c2nnc(-c3ccccc3Cl)o2)cc1 ?
HTT cytoprotect: -7.5%; HttQ103 aggreg: -0.5%; PNC assembly inh: -7.8; ALDH1A1 block: inconclusive

Results for Cc1cccc(NC(=S)NNC(=O)c2cccc([N+](=O)[O-])c2)c1 ?
HTT cytoprotect: 27.5%[10 µM]; RGS12 GoLoco inh: 3.6%; HttQ103 aggreg: 11.9%[9.22 µM]

How did CCCCCOC(=O)CSc1nc2c(c(=O)[nH]c(=O)n2C)n1CCc1ccccc1 do in these assays?
HTT cytoprotect: 7.7%[1.9 µM]; RGS12 GoLoco inh: -3.6%; HttQ103 aggreg: -3.6%; PNC assembly inh: 12.5; HPGD block: 25.1µM*; ALDH1A1 block: 25.1µM*

Results for Cc1ccc(-c2cc(C(=O)Nc3ccc(S(=O)(=O)N4CC(C)OC(C)C4)cc3)[nH]n2)c(O)c1 (stereo not given) ?
HTT cytoprotect: -5.7%[10 µM]; RGS12 GoLoco inh: -0.6%; HttQ103 aggreg: 3.4%[9.22 µM]

Results for N#CCSc1nc2cc(C(=O)N3CCC(C(N)=O)CC3)ccc2c2nc3ccccc3n12 ?
HTT cytoprotect: -28.9%; RGS12 GoLoco inh: 30.7%; HttQ103 aggreg: -27.8%; PNC assembly inh: inconclusive; HPGD block: -14.0%; ALDH1A1 block: 28.2µM*

Results for CCCN1CCC(=NNC(=O)c2ccc(Br)o2)CC1 ?
HTT cytoprotect: -18.1%; RGS12 GoLoco inh: 4.1%; HttQ103 aggreg: 0.3%; PNC assembly inh: 10.2; HPGD block: -6.0%; ALDH1A1 block: 12.6µM*

Results for O=C(CSc1ccc2c(c1)OCCO2)NCC1CCCO1 (stereo not given) ?
HTT cytoprotect: -15.9%; RGS12 GoLoco inh: -3.5%; HttQ103 aggreg: -7.7%; PNC assembly inh: 26.8; HPGD block: 15.8µM*; ALDH1A1 block: inconclusive

What do the screens show for `COc1cccc(NC(=O)CSc2nc3ccccc3c(=O)n2CCCC(=O)N2CCCC2)c1`?
HTT cytoprotect: -5.1%; RGS12 GoLoco inh: -1.8%; HttQ103 aggreg: 18.9%; PNC assembly inh: inconclusive; HPGD block: 28.2µM*; ALDH1A1 block: inconclusive

How did FC(F)(F)c1cc(CN2CC[C@@]3(CCCNC3)C2)cc(C(F)(F)F)c1 do in these assays?
HTT cytoprotect: -32.5%; RGS12 GoLoco inh: 1.2%; HPGD block: -3.3%; ALDH1A1 block: 1.3%

How did O=C(Nc1cccc(-c2nc3cccnc3s2)c1)C1c2ccccc2Oc2ccccc21 do in these assays?
RGS12 GoLoco inh: 8.8%; HttQ103 aggreg: 10.4%; PNC assembly inh: -118.9*; HPGD block: inconclusive; ALDH1A1 block: inconclusive

What do the screens show for `CC(C)(O)C#Cc1ccc(C(=O)N2CCN(c3ccc([N+](=O)[O-])cc3)CC2)cc1`?
HTT cytoprotect: -48.5%; RGS12 GoLoco inh: 6.6%; HttQ103 aggreg: inconclusive; ALDH1A1 block: 20µM*
